Measurements reported in PubChem BioAssay (EPA / NIEHS).
Results filed as inconclusive are left out. Activity calls are given as the source filed them. The calls were made as follows, unless noted: active = hit-call score of the fitted dose curve at least 0.9, where 1 is the maximum; inactive = score below 0.9.

Experiments:
[1] = CCTE_Mundy_HCI_Cortical_NOG_NeuriteLength: CCTE's Neurite Outgrowth Assay in rat cortical cells for Neurite Length, Mundy Lab (AID 2284213)
Outline: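 Neurite length was read by high-content imaging of βIII-tubulin-labelled neurites in rat primary cortical cultures. Activity was fitted relative to DMSO.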

[2] = CCTE_Mundy_HCI_Cortical_Synap_Neur_Matur_NeuriteLength: CCTE's Synaptogenesis and Neurite Maturation Assay in rat cortical cells for Neurite Length, Mundy Lab (AID 2284214)
Outline: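 Rat primary cortical cultures, AraC added DIV 5, dosed DIV 7 through DIV 12 […]. Fixed, MAP2/synaptophysin immunostained with Hoechst; neurite length by high-content imaging, fitted in positive direction versus DMSO.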

[3] = CCTE_Mundy_HCI_Cortical_Synap_Neur_Matur_NeuriteSpotCountPerNeuron: CCTE's Synaptogenesis and Neurite Maturation Assay in rat cortical cells for Neurite Spot Count per Neuron Count, Mundy Lab (AID 2284215)
Outline: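 Read-out: neurite-associated synaptophysin puncta per neuron, imaged by high-content analysis after MAP2, synaptophysin and Hoechst staining. Rat primary cortical cultures, dosed DIV 7 through DIV 12; DMSO served as baseline.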

[4] = CCTE_Mundy_HCI_Cortical_Synap_Neur_Matur_SynapseCount: CCTE's Synaptogenesis and Neurite Maturation Assay in rat cortical cells for Synapse Count, Mundy Lab (AID 2284218)
Outline: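 Rat primary cortical cultures, AraC at DIV 5, chemical dosing DIV 7 to DIV 12 (288.33 h). Fixed cells stained for MAP2, synaptophysin and Hoechst; synapses per neuron counted by high-content imaging, loss of signal versus DMSO.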

[5] = CCTE_Mundy_HCI_Cortical_Synap_Neur_Matur_NeuriteCount: CCTE's Synaptogenesis and Neurite Maturation Assay in rat cortical cells for Neurite Count, Mundy Lab (AID 2284222)
Outline: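 Rat primary cortical cells; AraC added at DIV 5, chemicals dosed with media change at DIV 7 through DIV 12. MAP2/synaptophysin/Hoechst immunostaining, high-content imaging of neurite number; fitted relative to DMSO.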

[6] = CCTE_Mundy_HCI_Cortical_Synap_Neur_Matur_CellBodySpotCount: CCTE's Synaptogenesis and Neurite Maturation Assay in rat cortical cells for Cell Body Spot Count, Mundy Lab (AID 2284223)
Outline: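 Read-out: cell body-associated synaptophysin puncta per neuron, imaged after MAP2, synaptophysin and Hoechst staining. Rat cortical cells, AraC DIV 5, chemical dosing DIV 7, fixation DIV 12. Activity fitted in positive direction relative to DMSO baseline.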

[7] = CCTE_Mundy_HCI_hNP1_Pro_ResponderAvgInten: CCTE's Proliferation Assay in human neuroprogenitor cells, Mundy Lab (AID 2284224; active = hit-call score of the fitted dose curve at least 0.9, where 1 is the maximum;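 also: human neural progenitor cells hNP1 derived from WA09 embryonic stem cells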)
Outline: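 Human neuroprogenitors (hNP1, WA09 lineage) receive test chemical after 40 to 44 hours of attachment. A four-hour BrdU pulse begins twenty hours later, followed by fixation and high content imaging; signal is referenced to DMSO controls.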

[8] = CCTE_Mundy_HCI_Cortical_NOG_NeuronCount: CCTE's Neurite Outgrowth Assay in rat cortical cells for Neuron Count, Mundy Lab (AID 2284236; active = hit-call score of the fitted dose curve at least 0.9, where 1 is the maximum;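 also: neurons counted by imaging betaIII-tubulin and Hoechst stained cortical cells; cells exposed to compound for about 48 hours before fixation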)
Outline: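 Read-out: neuron number by high-content imaging of betaIII-tubulin (Alexa Fluor-488) and Hoechst-labelled rat primary cortical cells.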

[9] = CCTE_Mundy_HCI_Cortical_NOG_BPCount: CCTE's Neurite Outgrowth Assay in rat cortical cells for Branch Point Count, Mundy Lab (AID 2284237)
Outline: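 Measured 50.33 h after dosing, this morphology endpoint uses rat primary cortical cultures labelled for betaIII-tubulin. Branch points are quantified by high-content imaging, with DMSO as negative control and baseline.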

[10] = CCTE_Mundy_HCI_hNP1_Casp3_7: CCTE's Caspase-Glo 3/7 Assay in human neuroprogenitor cells for Apoptosis, Mundy Lab (AID 2284240)
Outline: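 Neuroepithelial-lineage stem cells from WA09 embryonic cells were treated with chemicals after 40–44 h of culture. Twenty-four hours later, caspase-3/7 activation was detected luminescently after a 30 min room-temperature reagent step, with DMSO as baseline.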

[11] = CCTE_Mundy_HCI_hNP1_CellTiter: CCTE's Cell Titer-Glo 2 Assay in human neuroprogenitor cells for Viability, Mundy Lab (AID 2284241; active = hit-call score of the fitted dose curve at least 0.9, where 1 is the maximum)
Outline: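 Measures ATP content in human neural progenitors derived from WA09 embryonic cells. Read-out at 26.5 hours after dosing, with DMSO serving as the negative control and baseline.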

[12] = IUF_NPC2c_oligodendrocyte_migration_120hr: Leibniz Research Institute for Environmental Medicine (IUF) 120-hour Neural Progenitor Cell Migration Assay for Oligodendrocyte Migration (NPC2c) (AID 2284297);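 also: O4-positive oligodendrocyte migration distance divided by radial glia migration distance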
Outline: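 hNPC spheres (GW 16-19 cortex), PDL/laminin, DMEM/F12 3:1 + 1% N2, 37C. Dosing day 0–5, half feed day 3, DMSO ≤0.1%. Fixed 120 h; O4 ICC + Hoechst, HCI. Readout: mean oligodendrocyte distance from sphere edge / radial glia distance.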

[13] = IUF_NPC2a_radial_glia_migration_120hr: Leibniz Research Institute for Environmental Medicine (IUF) 120-hour Neural Progenitor Cell Migration Assay for Radial Glia Migration (NPC2a) (AID 2284298)
Outline: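 Hoechst-stained nuclei imaged at 120 h; algorithm maps sphere core by densest nuclei, sets migration edge at density threshold, gives radial glia migration distance (um) per well vs DMSO. hNPC spheres (0.3 mm), PDL/laminin, DMEM/F12 3:1 + 1% N2.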

[14] = IUF_NPC2a_radial_glia_migration_72hr: Leibniz Research Institute for Environmental Medicine (IUF) 72-hour Neural Progenitor Cell Migration Assay for Radial Glia Migration (NPC2a) (AID 2284299)
Outline: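 Human fetal neural progenitor spheres (0.3 mm) plated on poly-D-lysine/laminin in N2 differentiation medium and exposed from day 0 at 7 concentrations; radial glia migration distance from sphere edge measured at 72 h on brightfield images, mean of four directions, vs DMSO.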

[15] = IUF_NPC2b_neuronal_migration_120hr: Leibniz Research Institute for Environmental Medicine (IUF) 120-hour Neural Progenitor Cell Migration Assay for Neuron Migration (NPC2b) (AID 2284300)
Outline: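 hNPC spheres, PDL/laminin, DMEM:F12 3:1 + 1% N2, 37C/5% CO2; 7 concentrations + solvent control (DMSO ≤0.1%), 5 d exposure, half-feed day 3. Fix 120 h, TUBB3 ICC, HCI: mean neuron migration distance ÷ glia distance.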

[16] = IUF_NPC3_neuronal_differentiation_120hr: Leibniz Research Institute for Environmental Medicine (IUF) 120-hour Neuronal Differentiation Assay (NPC3) (AID 2284301)
Outline: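 Primary human fetal neural progenitor spheres (GW 16-19, 0.3 mm) plated on poly-D-lysine/laminin in N2 medium, exposed from day 0 for 120 h with half-medium refresh at day 3. TUBB3+ cells as percent of Hoechst nuclei in migration area; DMSO baseline.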

[17] = IUF_NPC4_neurite_length_120hr: Leibniz Research Institute for Environmental Medicine (IUF) 120-hour Neuronal Morphology Assay for Neurite Length (NPC4) (AID 2284302)
Outline: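 Human fetal cortex (GW 16-19) neural progenitor spheres, 0.3 mm, were plated on poly-D-lysine/laminin in N2 differentiation medium and exposed from day 0 for 120 h, half-feeding at day 3. Mean TUBB3+ neurite length (µm) came from skeletonized images, relative to DMSO.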

[18] = IUF_NPC5_oligodendrocyte_differentiation_120hr: Leibniz Research Institute for Environmental Medicine (IUF) 120-hour Oligodendrocyte Differentiation Assay (NPC5) (AID 2284304; active = hit-call score of the fitted dose curve at least 0.9, where 1 is the maximum;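 also: primary human fetal neural progenitor spheres plated to migrate and differentiate; share of O4-positive cells among Hoechst nuclei found by CNN image analysis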)
Outline: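 hNPC spheres, fetal cortex GW 16-19; PDL/laminin, DMEM:F12 3:1 + 1% N2, 37C/5% CO2; 7 concentrations + solvent control, 5 d exposure, half-change day 3. Readout: %O4+ of Hoechst+ nuclei in migration area, CNN classification; DMSO baseline.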

[19] = IUF_NPC4_neurite_area_120hr: Leibniz Research Institute for Environmental Medicine (IUF) 120-hour Neuronal Morphology Assay for Neurite Area (NPC4) (AID 2284305; active = hit-call score of the fitted dose curve at least 0.9, where 1 is the maximum)
Outline: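 Human fetal cortex-derived neural progenitor spheres (0.3 mm, GW 16-19) plated on poly-D-lysine/laminin in N2 differentiation medium and exposed from day 0 for 120 h across 7 concentrations plus solvent control. Neurite area is mean pixel area per TUBB3-positive neuron via skeletonization, analysed relative to DMSO.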

[20] = IUF_NPC2-5_cytotoxicity_72hr: Cytotoxicity Assessment at 72 hours in the Leibniz Research Institute for Environmental Medicine (IUF) Neural Progenitor Cell Migration and Differentiation Assay for Cytotoxicity (NPC2-5) (AID 2284306; active = hit-call score of the fitted dose curve at least 0.9, where 1 is the maximum;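 also: LDH release into supernatant measured by resorufin fluorescence marking membrane damage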)
Outline: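 Human fetal (GW 16-19) neural progenitor spheres, 0.3 mm, plated on poly-D-lysine/laminin in N2 differentiation medium and exposed from day 0 to 7 concentrations plus solvent control (DMSO ≤0.1%). LDH-dependent resazurin-to-resorufin fluorescence in supernatant at 72 h.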

[21] = IUF_NPC2-5_cytotoxicity_120hr: Cytotoxicity Assessment at 120 hours in the Leibniz Research Institute for Environmental Medicine (IUF) Neural Progenitor Cell Migration and Differentiation Assay (NPC2-5) (AID 2284307; active = hit-call score of the fitted dose curve at least 0.9, where 1 is the maximum)
Outline: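 hNPC spheres on PDL/laminin, N2 medium, 37C; 7 concs + solvent control, DMSO ≤0.1%; 5-day exposure, half medium changed day 3. LDH in supernatant at 120 h, resazurin→resorufin fluorescence, gain-of-signal.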

[22] = IUF_NPC2-5_cell_number_120hr: Cell Number Assessment at 120 hours in the Leibniz Research Institute for Environmental Medicine (IUF) Neural Progenitor Cell Migration and Differentiation Assay (NPC2-5) (AID 2284308);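 also: count of Hoechst-stained nuclei in migration zone around plated human neural progenitor spheres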
Outline: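 Hoechst-stained nuclei within the migration area were counted by automated high content imaging after 120 h. Single hNPC spheres differentiated on poly-D-lysine/laminin in DMEM/F12 (3:1) with 1% N2, compound present throughout, DMSO ≤0.1%.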

[23] = IUF_NPC1_cytotoxicity_72hr: Cytotoxicity Assessment at 72 hours in the Leibniz Research Institute for Environmental Medicine (IUF) Neural Progenitor Cell Proliferation Assay (NPC1) (AID 2284332; active = hit-call score of the fitted dose curve at least 0.9, where 1 is the maximum;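 also: rising LDH signal means more cytotoxicity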)
Outline: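 Human fetal neural progenitor spheres (0.3 mm) in EGF/FGF proliferation medium, 37C, exposed 72 h without renewal. LDH release in supernatant read by resorufin fluorescence; gain of signal scored relative to dynamic range.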

[24] = CCTE_Mundy_HCI_iCellGluta_NOG_NeuronCount: CCTE's Neurite Outgrowth Assay in iCellGluta cells for Neuron Count, Mundy Lab (AID 2284340; active = hit-call score of the fitted dose curve at least 0.9, where 1 is the maximum;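 also: cells fixed about 48 h after compound addition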)
Outline: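 Neuron count read by automated high-content imaging of Hoechst 33342 and betaIII-tubulin/Alexa Fluor-488 labelling in human iPSC glutamatergic neurons. Activity fitted relative to DMSO.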

[25] = CCTE_Mundy_HCI_iCellGluta_NOG_NeuriteCount: CCTE's Neurite Outgrowth Assay in iCellGluta cells for Neurite Count, Mundy Lab (AID 2284342; active = hit-call score of the fitted dose curve at least 0.9, where 1 is the maximum;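 also: chemical exposure about 48 hours starting 2 hours after plating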)

Measured: AC50

CCCCCC(C)(CC)C(=O)NC (stereo not given)
active: [14] 1020 nM
inactive: all other assays above
